Columns and labels:
Experiment in all cases: PBM binding z-score (relative to random genomic background probes); higher = stronger binding; sequences stand for … in GC…GCGATTGACAGCGTAGAATGAAGG
[1] = tested on: PPARg:RXRa DBDmut IVT, anti-RXR (DBD mutation: RXRa K156A/R161A, NR concentration 270 nM, RXRa partner concentration 90 nM)
Procedure, shortened: (§1)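 Custom Agilent 4×180K protein-binding microarrays carried double-stranded probes, each with a 34-nt variable region. These regions held direct-repeat seeds, single-nucleotide variants, half-site ablations and random human genomic background sequences. Ligand-free nuclear receptor dimers were incubated on the arrays for 1 h, antibodies against each partner (one per run) detected binding, and scanned fluorescence was regression-normalized. Binding z-scores take the random background probes as reference.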

[2] = tested on: PPARg:RXRa IVT, anti-PPARg (NR concentration 270 nM, RXRa partner concentration 90 nM)
Procedure, shortened: as §1

[3] = tested on: PPARg DBDmut:RXRa IVT, anti-PPARg (DBD mutation: PPARg1 K132A/R137A, NR concentration 270 nM, RXRa partner concentration 90 nM)
Procedure, shortened: as §1

[4] = tested on: PPARg DBDmut IVT, anti-PPARg (DBD mutation: PPARg1 K132A/R137A, NR concentration 270 nM)
Procedure, shortened: as §1

[5] = tested on: PPARg homodimer (NR concentration 180 nM)
Procedure, shortened: as §1

[6] = tested on: PXR:RXRa (NR concentration 270 nM, RXRa partner concentration 90 nM)
Procedure, shortened: as §1

[7] = tested on: PXR homodimer (NR concentration 270 nM)
Procedure, shortened: as §1

[8] = tested on: RARa:RXR (NR concentration 270 nM, RXRa partner concentration 90 nM)
Procedure, shortened: as §1

[9] = tested on: RARa homodimer (NR concentration 270 nM)
Procedure, shortened: as §1

[10] = tested on: RARb:RXRa (NR concentration 270 nM, RXRa partner concentration 90 nM)
Procedure, shortened: as §1

Sequence	PBM binding z-score [1]	PBM binding z-score [2]	PBM binding z-score [3]	PBM binding z-score [4]	PBM binding z-score [5]	PBM binding z-score [6]	PBM binding z-score [7]	PBM binding z-score [8]	PBM binding z-score [9]	PBM binding z-score [10]
CCTAGTTGGACAAGGTCACACACGCTATAGGTAC	0.793	2.52	0.526	0.701	3.15	3.9	1.97	4.4	2.1	3.85
CGAACTAGGTCTTTGACAGGACAGTGAATAGTAA	4.79	3.63	0.956	0.308	0.0171	-0.285	-0.19	0.0375	-0.136	0.0398
TTACCAAGGTGAGCTGAGGTCGTAGATCCAACTC	0.925	1.67	-0.714	-0.674	-0.332	4.2	-0.58	2.1	-0.84	1.85
GCTGCTAGGTCAGGTTAGTCAGCTAACGGGTACG	2.9	2.42	-0.896	-1.02	0.349	0.128	-0.498	0.677	-0.907	3.29
GCAGACAGGTGAAACGCAGGTAGCTCAGGGTGGC	1.07	0.347	-0.762	-0.471	-0.599	-0.573	-0.785	-0.358	-0.976	0.536
CTACCAACGTGAACAAGGTCGTTGATTACTATTC	0.278	0.249	0.577	1.06	0.913	1.72	1	1.4	0.795	0.631
TGAATGAGGATAAAGATCAGGGAACGTGGCGTCG	-0.598	0.0508	-0.331	-0.373	-0.144	-0.614	-0.0385	-0.537	-0.101	-0.238
GCTAGTTGGTCAGTAAAAGGTCACCCACCGGTCG	0.689	2.81	0.204	-0.0831	5.31	4.84	1.27	5.99	3.9	4.28
CCTGCTGGGCCACGAAAGGTCATTGATTCAGTGA	1.93	2.25	-0.596	-0.339	5.05	5.52	1.38	5.76	2.23	4.05
CGTCCAAGGTCAGAGAGGCCAGTGAATGCCGAGT	2.19	2.04	-0.142	-0.792	1.17	2.83	2.62	2.56	-0.0378	4.62
ATATGTAGGTTAGCTGGGGTTATTCAGACTAGGC	6.78	6.18	3.12	2.79	1.88	4.02	0.969	3.11	1.26	1.38
CCTAACAGGCCAGGGTCACTCAAGCATTTCGCTT	0.296	0.882	-0.338	-0.618	1.4	2.58	-0.222	3.26	0.384	2.85
TCTTGTAGATCAGCAGGTTAACAAAGCTGGCCAA	1.62	0.747	-0.763	-0.365	0.0617	0.171	-0.584	0.489	-0.289	0.359
TCAGATAGGTAAAAGGTGAAAGTCGGTGTGGTAA	3.61	3.39	0.424	0.558	1.78	1.84	0.95	2.63	1.51	2.02
CGTCAAAGTTCAACTACGGTAACGTAAAGCACGC	0.132	1.78	0.517	0.931	3.69	5.14	3.79	4.38	2.22	5.2
CCTTCTGGGCCAAAAAGGTCATTGATGCCGATAA	3.91	3.68	-0.102	-0.685	3.67	4.74	4.12	5.1	1.14	3.83
ACTAGCAGGCCAAGTTTGGGTTACTCAAACAAAG	0.764	0.439	-1.56	-0.888	-0.611	-0.324	-0.543	0.00564	-0.953	0.389
ACAGACAGGTGATGAAGATAACTCAGGCTATCAT	-0.0309	0.209	0.00107	0.948	0.0066	-0.435	0.0307	-0.227	0.47	0.0491
GCTCGGAGGACAAGGTCAGATCTTTGTCCGTAGA	-0.309	0.755	-0.782	-0.686	0.86	1.87	-0.322	2.22	-0.579	3.52
CCGACTGGGGCAAGGCTACCATAACGCACAGCCA	2.56	2.89	-0.229	-0.37	-0.287	-0.481	-0.488	-0.164	-0.086	0.763
TCTTGTAGATCAAGCAGGTTGAGAAAGCCTGAGT	1.7	0.256	-0.788	-0.244	-0.463	0.124	-0.29	-0.172	-0.364	-0.242
TCATATAGGTAAAAGGTGAAAGGCGGTGTGGTAA	5.24	5.21	3.35	1.06	2.76	1.69	0.582	2.48	1.28	1.79
GCAGACAGGTGAACCGCAGGTAACTCAGGGTGGC	0.713	0.87	-0.564	-0.733	-0.518	0.615	-0.535	1.09	-0.768	0.901
CGTGAAAGTTCAACTAAGGTAACGTAAAGCACGC	-0.0451	1.86	0.513	0.603	2.63	5.31	3.52	3.81	1.22	5.19

Sequence	PBM binding z-score [1]	PBM binding z-score [2]	PBM binding z-score [3]	PBM binding z-score [4]	PBM binding z-score [5]	PBM binding z-score [6]	PBM binding z-score [7]	PBM binding z-score [8]	PBM binding z-score [9]	PBM binding z-score [10]
AGAACCAGGGCAATGAGTTGATAGCACGGGTGGC	2.95	2.68	0.333	-0.225	-0.0189	0.171	0.97	-0.324	-0.0861	0.985
TTTTGTAGATCAAAGGTTAAGAAAGCCGAAGCCT	1.61	3.98	0.975	1.12	1	2.05	-0.0288	3.17	0.339	2.07
GCGACTGGGGCAAAGCAGTTTACCATAAGGTTGG	4.75	3.5	0.0777	-0.489	0.131	0.655	-0.386	-0.18	-0.418	0.776
GCGACTGGGGCATCAGCAGGGTACCATAACTTAA	3.75	2.79	-0.747	-0.946	-0.494	-0.289	-0.457	-0.268	-1.05	0.517
GCGACTGGGGCCAAGCAGGTTACCATAAGGTTGG	-0.26	-0.0452	-0.943	-1.96	-0.242	-0.00892	-0.184	0.223	-1.01	1.14
ATATGTAGGTTACATACGGGTCATTCAGGCTATG	7.45	7.06	2.47	2.75	1.74	3.1	0.979	3.65	0.636	2.33
TAAATGAGGTTAAAGATCAGGGAACGTGGCGTCG	3.59	4.36	2.17	2.54	1.72	2.36	0.486	3.21	1.03	2.29
CAAACTAGGTCACAGGTCAAAGTCGAGCCAACCA	8.4	9.27	4.16	4.09	4.17	4.41	0.711	5.81	0.827	4.7
CGTCCAAGGTCAAGGTCTGTGAAAGAGACTCGAA	3.42	3.88	2.1	0.39	4.29	3.72	0.462	4.54	1.7	5.24
TGTCAAATTTCAAAGGTAACGTAAGTATCCACAC	-0.296	1.37	1	1.11	0.532	0.473	0.33	0.98	0.848	1.04
ATCTCTAGGTAAAGATAGTTTAGTGAATGCAAAT	1.81	2.04	1.07	0.379	0.699	0.277	0.329	-0.0138	0.933	0.0107
CCTACAGGGCCAAAAAGGTCATTGATGCCGATAA	-0.0995	0.938	-1.38	-1.06	2.94	5.28	4.66	5.28	1.42	4.26
ATCGAAAGGTCGACGATGTGAGTATACACCGTTT	0.505	1.37	0.994	1.25	1.43	2.29	0.0146	3.17	0.516	3.94
ACTTACGGGTCAACGTGGTTATAGCACGCGTATA	3.4	3.77	1.64	1.34	2.74	3.45	0.0483	4.28	1.23	4.02
AGAATGAGGTTATTAAGATAAGGGAATTGCGGTC	2.05	2.31	1.03	0.188	0.58	0.886	0.278	1.24	0.541	1.23
TCTTGTAGATCAACAGGAGGTCAAGAAAGATCGA	1.49	2.17	0.588	0.144	1.8	3.74	0.715	4.01	0.649	2.84
CGTCCAAGGTCATAGGAGGTCAGTGATGACAGAT	3.37	4.38	0.469	0.243	3.94	6.6	3.48	5.69	2.24	5.32
TCTTGTAGATCAGTAGGTTAAGAAAGCTGGCCAA	2.89	2.61	0.246	0.243	0.822	0.448	0.0641	0.921	0.433	0.272
ATCTCTAGGTAGAAGTTCAGTGAATCCCGAGGAT	0.0712	1.23	0.95	0.43	0.271	0.947	1	0.436	0.785	1.07
CAAACTAGGTCAAAAGTCAAAGTCGAGCCAACCA	8.48	8.18	0.975	1.19	1.78	2.68	-0.0368	4.56	0.778	3.78
ACAGACAGGTGATGAAGGTATCTCAGGCTATCAT	-0.101	0.167	-0.0054	-0.542	0.117	-0.369	0.175	-0.241	-0.481	0.0103
CTACCAAGGTGAACAAGGTCGGTGATTACTATTC	1.91	2.78	0.327	-0.584	0.38	0.812	0.00939	1.11	0.0895	1.97
CGTCCAAGGTCAATGCTAGGTCAGTGATAGCATT	3.49	4.23	0.259	0.244	6.16	5.12	2	6.2	2.14	5.21
CCTACTTGGCCATTCAGAGGTCATTGATCATATG	1.47	1.52	1.11	0.893	2.19	4.93	1.5	4.54	1.18	3.13

Source: the supplement of paper PMC6555819
